Source: PubChem BioAssay (Tox21)
Inconclusive results are not listed. Activity calls are given as the source filed them. Unless noted, the call rests on the fitted dose curve; in most records, active means well fitted curve in the direction sought with a large enough effect in the repeat runs; inconclusive means weak or mixed curves; inactive means no such curve, though single readings can be large; an effect the other way counts as inactive or inconclusive.

What was measured:
[1] = biological target: Thyrotropin-releasing hormone receptor (Homo sapiens) (UniProt P34981); assay: qHTS assay to identify small molecule antagonists of the thyrotropin-releasing hormone receptor (TRHR) signaling pathway (AID 1346877; active means well fitted inhibition curve with a large enough effect in the repeat runs, not every such curve was filed as active; further: series mostly up to about 51 µM; on the % scale 0 is the no-effect control and ±100 the full control effect)
Chain of Thyrotropin-releasing hormone receptor (Homo sapiens) (P34981 whole entry, looked up): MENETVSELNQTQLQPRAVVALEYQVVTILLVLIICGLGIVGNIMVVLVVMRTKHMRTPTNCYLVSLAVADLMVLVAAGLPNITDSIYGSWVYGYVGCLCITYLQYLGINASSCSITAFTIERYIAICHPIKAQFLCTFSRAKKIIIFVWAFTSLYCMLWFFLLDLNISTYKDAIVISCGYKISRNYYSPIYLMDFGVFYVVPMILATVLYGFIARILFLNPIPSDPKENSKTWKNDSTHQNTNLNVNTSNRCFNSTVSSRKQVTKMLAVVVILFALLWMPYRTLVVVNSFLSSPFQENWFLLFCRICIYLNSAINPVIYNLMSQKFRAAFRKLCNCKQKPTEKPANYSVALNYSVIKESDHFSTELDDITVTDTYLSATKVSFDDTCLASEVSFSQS
In short: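 Screening used HEK293 cells engineered with TRHR, with a brief 5 min room-temperature compound exposure preceding addition of TRH to 1 nM. The read-out was kinetic calcium-dye fluorescence, concentration-response from 15 doses in triplicate.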

[2] = Human pregnane X receptor (PXR) small molecule agonists, qHTS cell viability counter screen (AID 1346977); further: potency means the concentration at half of the fitted maximal effect; nearly all actives have a fitted effect of over 50% in size
In short: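 Same-well viability read: CellTiter-Fluor added after 23 hr compound exposure, fluorescence measured 1 hr later. Cells were PXR-Luc HepG2 seeded at 2,000/well in 5% charcoal-stripped FBS medium, rested 5 hr before dosing at 37 C.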

[3] = Caspase-3/7 induction in CHO-K1 cells by small molecules, qHTS cell viability counter screen (AID 1346979); further: nearly all actives have a fitted effect of over 35% in size; further: potency means the concentration at half of the fitted maximal effect
In short: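 Cytotoxicity counter screen: CellTiter-Fluor added to compound-treated wild-type CHO-K1 cells at 16 h (37C, 5% CO2), fluorescence measured 1 h later; same wells as caspase-3/7 measurement.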

[4] = Caspase-3/7 induction in CHO-K1 cells by small molecules, qHTS assay (AID 1346980); further: nearly all actives have a fitted effect of over 15% in size; further: potency means the concentration at half of the fitted maximal effect
In short: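 Wild-type CHO-K1 cells exposed to compounds for 17hr at 37 C, 5% CO2. Caspase-3/7 activity then measured by Caspase-Glo 3/7 luminescence after 30min at room temperature.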

[5] = Caspase-3/7 induction in HepG2 cells by small molecules, qHTS cell viability counter screen (AID 1346981); further: nearly all actives have a fitted effect of over 30% in size; further: potency means the concentration at half of the fitted maximal effect
In short: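 Multiplexed with the caspase-3/7 assay: HepG2 cells, 16 hr compound treatment, CellTiter-Fluor viability detection by fluorescence.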

[6] = biological target: Nuclear receptor subfamily 1 group I member 2 (Homo sapiens) (UniProt O75469); assay: Human pregnane X receptor (PXR) small molecule agonists, qHTS assay (AID 1346982); further: nearly all actives have a fitted effect of over 35% in size; further: potency means the concentration at half of the fitted maximal effect; on activation: on the % scale 0 is the no-effect control and ±100 the full control effect
Chain of Nuclear receptor subfamily 1 group I member 2 (Homo sapiens) (O75469 whole entry, looked up): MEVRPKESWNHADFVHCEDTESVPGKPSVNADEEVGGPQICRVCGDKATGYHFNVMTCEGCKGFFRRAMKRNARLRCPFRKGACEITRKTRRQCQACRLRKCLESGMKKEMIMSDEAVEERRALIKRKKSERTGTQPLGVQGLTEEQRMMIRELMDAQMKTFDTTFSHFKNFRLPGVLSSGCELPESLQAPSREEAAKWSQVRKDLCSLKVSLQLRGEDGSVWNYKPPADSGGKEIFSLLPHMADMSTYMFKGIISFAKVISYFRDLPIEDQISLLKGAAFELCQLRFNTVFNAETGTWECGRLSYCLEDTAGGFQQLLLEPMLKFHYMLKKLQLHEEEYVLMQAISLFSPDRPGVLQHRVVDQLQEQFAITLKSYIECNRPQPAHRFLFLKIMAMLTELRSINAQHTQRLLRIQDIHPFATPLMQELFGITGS
In short: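 We seeded PXR-Luc HepG2 cells in assay medium containing 5% charcoal-stripped FBS, added compounds 5 hr later, incubated 24 hr, and read luminescence with ONE-Glo reagent.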

[7] = biological target: Nuclear receptor subfamily 1 group I member 2 (Rattus norvegicus) (UniProt Q9R1A7); assay: Rat pregnane X receptor (rPXR) activation by small molecules, qHTS assay (AID 1346983); conditions: rPXR luciferase reporter cells, One-Glo luminescence, 24 h; max activation: active compounds read high; further: on the % scale 0 is the no-effect control and ±100 the full control effect; nearly all actives have a fitted effect of over 20% in size
Chain of Nuclear receptor subfamily 1 group I member 2 (Rattus norvegicus) (Q9R1A7 whole entry, looked up): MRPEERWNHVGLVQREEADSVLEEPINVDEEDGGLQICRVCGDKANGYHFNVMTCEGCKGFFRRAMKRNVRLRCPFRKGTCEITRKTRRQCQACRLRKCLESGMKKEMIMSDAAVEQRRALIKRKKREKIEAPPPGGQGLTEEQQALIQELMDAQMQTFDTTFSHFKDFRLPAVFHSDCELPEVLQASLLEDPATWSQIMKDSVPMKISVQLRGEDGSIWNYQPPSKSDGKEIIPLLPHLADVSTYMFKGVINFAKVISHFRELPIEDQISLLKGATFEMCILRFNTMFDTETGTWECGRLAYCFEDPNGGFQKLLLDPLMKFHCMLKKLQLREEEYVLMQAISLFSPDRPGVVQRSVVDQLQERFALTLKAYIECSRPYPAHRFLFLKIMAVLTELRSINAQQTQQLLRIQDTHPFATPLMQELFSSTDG
In short: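 Cell-based rPXR activation assay: rPXR cells, 2,000 per well, rested 5hr at 37 C, then exposed to compounds in DMSO for 24 hr at 37 C. Luciferase activity read by One-Glo luminescence after 30 min at room temperature.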

[8] = biological target: Nuclear receptor subfamily 1 group I member 2 (Homo sapiens) (UniProt O75469); assay: CYP3A4 induction through human pregnane X receptor (PXR) by small molecules, qHTS assay (AID 1346984); further: on the % scale 0 is the no-effect control and ±100 the full control effect; nearly all actives have a fitted effect of over 40% in size
In short: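 qHTS, concentration-response format: HepG2 DPX-2 line, PXR/CYP3A4-luc. Exposure 24 h, 37C. Substrate Luciferin-IPA 3uM final, 3 h. Detection One-Glo, 30 min RT.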

[9] = biological target: Nuclear receptor subfamily 1 group I member 2 (Homo sapiens) (UniProt O75469); assay: Human pregnane X receptor (PXR) activation by small molecules, qHTS assay (AID 1346985); further: on the % scale 0 is the no-effect control and ±100 the full control effect; nearly all actives have a fitted effect of over 40% in size
In short: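 DPX-2 cells (HepG2 co-transfected with a PXR response element and a CYP3A4-promoter luciferase construct) were seeded at 2,000 per well, rested 5 hr at 37C, then exposed to DMSO-dissolved compounds for 24 hr. Activation was read as luciferase luminescence.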

[10] = biological target: Cytochrome P450 2D6 (Homo sapiens) (UniProt P10635); assay: Cytochrome P450 Family 2 Subfamily D Member 6 (CYP2D6) small molecule antagonists: luciferase reporter qHTS assay (AID 1671196); further: nearly all actives have a fitted effect of over 50% in size; further: potency means the concentration at half of the fitted maximal effect
Chain of Cytochrome P450 2D6 (Homo sapiens) (P10635 whole entry, looked up): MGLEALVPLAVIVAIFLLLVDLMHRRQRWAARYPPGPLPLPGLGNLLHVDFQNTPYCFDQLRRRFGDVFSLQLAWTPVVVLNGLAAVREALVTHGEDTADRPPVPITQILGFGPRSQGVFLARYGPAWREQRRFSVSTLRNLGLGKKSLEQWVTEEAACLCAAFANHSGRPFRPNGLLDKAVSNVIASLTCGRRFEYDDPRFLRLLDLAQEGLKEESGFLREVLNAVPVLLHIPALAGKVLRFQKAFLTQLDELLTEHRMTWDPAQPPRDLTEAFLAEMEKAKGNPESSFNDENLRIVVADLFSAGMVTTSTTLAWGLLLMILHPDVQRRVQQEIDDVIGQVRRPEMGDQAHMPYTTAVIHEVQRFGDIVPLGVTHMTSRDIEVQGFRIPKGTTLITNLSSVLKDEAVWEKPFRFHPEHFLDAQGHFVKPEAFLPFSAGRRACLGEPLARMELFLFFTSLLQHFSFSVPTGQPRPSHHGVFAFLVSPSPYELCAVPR
In short: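 Luminescence (RLU), read 20 min after detection reagent, indicated CYP2D6 conversion of proluciferin to luciferin during a 1 h NADPH-dependent reaction at room temperature.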

[11] = biological target: Cytochrome P450 2C19 (Homo sapiens) (UniProt P33261); assay: Cytochrome P450 Family 2 Subfamily C Member 19 (CYP2C19) small molecule antagonists: luciferase reporter qHTS assay (AID 1671197); further: nearly all actives have a fitted effect of over 65% in size; further: potency means the concentration at half of the fitted maximal effect
Chain of Cytochrome P450 2C19 (Homo sapiens) (P33261 whole entry, looked up): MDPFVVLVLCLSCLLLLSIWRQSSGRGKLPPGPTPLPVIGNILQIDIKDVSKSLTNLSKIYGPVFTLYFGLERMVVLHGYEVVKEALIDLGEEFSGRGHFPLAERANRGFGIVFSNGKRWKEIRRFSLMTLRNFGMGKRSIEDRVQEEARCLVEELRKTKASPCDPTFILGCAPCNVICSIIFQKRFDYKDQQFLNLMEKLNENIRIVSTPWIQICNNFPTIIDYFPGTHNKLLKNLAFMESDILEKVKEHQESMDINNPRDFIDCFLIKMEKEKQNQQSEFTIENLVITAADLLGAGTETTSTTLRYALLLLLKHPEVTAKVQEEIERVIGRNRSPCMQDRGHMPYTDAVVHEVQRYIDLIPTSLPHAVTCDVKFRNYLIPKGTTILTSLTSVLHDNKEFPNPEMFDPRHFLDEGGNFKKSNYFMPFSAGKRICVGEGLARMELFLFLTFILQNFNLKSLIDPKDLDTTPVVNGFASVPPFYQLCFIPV
In short: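 Light output is proportional to CYP2C19 activity: proluciferin substrate is converted to luciferin, then detected by a luciferin detection reagent that also stops the 1 h, 37C NADPH-driven reaction. Ketoconazole serves as positive control.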

[12] = biological target: Cytochrome P450 1A2 (Homo sapiens) (UniProt P05177); assay: Cytochrome P450 Family 1 Subfamily A Member 2 (CYP1A2) small molecule antagonists: luciferase reporter qHTS assay (AID 1671199); further: nearly all actives have a fitted effect of over 50% in size; further: potency means the concentration at half of the fitted maximal effect
Chain of Cytochrome P450 1A2 (Homo sapiens) (P05177 whole entry, looked up): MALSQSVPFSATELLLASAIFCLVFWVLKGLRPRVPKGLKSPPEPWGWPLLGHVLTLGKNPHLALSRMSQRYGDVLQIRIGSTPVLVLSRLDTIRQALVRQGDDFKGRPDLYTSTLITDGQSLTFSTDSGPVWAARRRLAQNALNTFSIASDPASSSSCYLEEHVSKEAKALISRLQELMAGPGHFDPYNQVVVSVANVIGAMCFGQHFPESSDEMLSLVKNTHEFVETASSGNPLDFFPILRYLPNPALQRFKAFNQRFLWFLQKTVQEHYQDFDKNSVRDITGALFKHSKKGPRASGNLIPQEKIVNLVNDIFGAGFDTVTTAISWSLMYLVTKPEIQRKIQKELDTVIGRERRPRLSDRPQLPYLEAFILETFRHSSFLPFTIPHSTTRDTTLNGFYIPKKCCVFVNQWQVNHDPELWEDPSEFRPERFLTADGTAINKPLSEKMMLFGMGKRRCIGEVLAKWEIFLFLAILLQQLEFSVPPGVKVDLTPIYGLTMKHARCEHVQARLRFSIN
In short: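 CYP1A2 turnover of a luminogenic substrate was quantified after 1 h with NADPH regeneration at room temperature. Furafylline served as positive control.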

[13] = qHTS assay to identify small molecule antagonists of the TGF-beta/Smad signaling pathway - cell viability counter screen (AID 1346824); further: on the % scale 0 is the no-effect control and ±100 the full control effect; nearly all actives have a fitted effect of over 50% in size
In short: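 SBE-bla HEK 293T cells, incubated overnight, then compound plus 0.25 ng/mL TGF-beta1 (stock added) for 5 hr at 37 C. Viability was read in the same wells by CellTiter-Glo luminescence after 30 min at room temperature.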

[14] = qHTS assay to identify small molecule agonists of the TGF-beta/Smad signaling pathway - cell viability counter screen (AID 1346829); further: top concentration of the series differs between compounds; on the % scale 0 is the no-effect control and ±100 the full control effect; nearly all actives have a fitted effect of over 45% in size
In short: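 Here the cytotoxicity of library compounds is measured in SBE-bla HEK 293T cells treated for 5 hr, using CellTiter-Glo added to wells already read for the beta-lactamase reporter.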

[15] = Caspase-3/7 induction in HepG2 cells by small molecules, qHTS assay (AID 1346978); further: nearly all actives have a fitted effect of over 15% in size; further: potency means the concentration at half of the fitted maximal effect
In short: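 Wild-type HepG2 cells, 2,000/well, settled 5 hr at 37 C and 5% CO2, then compound-treated for 17 hr; caspase-3/7 activity read by luminescent Caspase-Glo 3/7 after 30 min at room temperature.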

[16] = qHTS assay to identify small molecule agonists of the TGF-beta/Smad signaling pathway (AID 1346859; active means well fitted activation curve with a large enough effect in the signal ratio in the repeat runs, not every such curve was filed as active; the % refers to the signal ratio; further: series mostly up to about 77 µM; on the % scale 0 is the no-effect control and ±100 the full control effect)
In short: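 Fluorescence (ex 405 nm; em 460 and 530 nm) was read 2 h after LiveBLAzer FRET substrate at RT. The preceding compound treatment of overnight-plated SBE-bla HEK293T cells lasted 5 h at 37 C.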

[17] = biological target: Cytochrome P450 2C9 (Homo sapiens) (UniProt P11712); assay: Cytochrome P450 Family 2 Subfamily C Member 9 (CYP2C9) small molecule antagonists: luciferase reporter qHTS assay (AID 1671198); further: nearly all actives have a fitted effect of over 50% in size; further: potency means the concentration at half of the fitted maximal effect
Chain of Cytochrome P450 2C9 (Homo sapiens) (P11712 whole entry, looked up): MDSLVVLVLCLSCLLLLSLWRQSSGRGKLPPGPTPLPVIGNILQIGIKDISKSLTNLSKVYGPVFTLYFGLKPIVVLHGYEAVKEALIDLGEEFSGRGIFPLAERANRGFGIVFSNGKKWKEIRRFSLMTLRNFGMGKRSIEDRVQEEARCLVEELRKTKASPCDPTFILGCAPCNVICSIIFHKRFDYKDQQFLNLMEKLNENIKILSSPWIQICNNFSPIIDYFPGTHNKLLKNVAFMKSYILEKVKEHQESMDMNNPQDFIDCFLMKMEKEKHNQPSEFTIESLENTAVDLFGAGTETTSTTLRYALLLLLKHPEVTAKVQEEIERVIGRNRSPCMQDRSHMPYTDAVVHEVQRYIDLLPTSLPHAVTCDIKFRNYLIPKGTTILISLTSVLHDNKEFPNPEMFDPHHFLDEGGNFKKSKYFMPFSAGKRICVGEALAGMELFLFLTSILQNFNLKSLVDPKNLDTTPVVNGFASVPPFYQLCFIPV
In short: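 P450-Glo proluciferin substrate with CYP2C9 enzyme; 10 min RT preincubation, then NADPH regeneration 1 h at 37C; luciferin detection reagent 20 min RT, luminescence in relative luminescence units.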

[18] = biological target: Voltage-gated inwardly rectifying potassium channel KCNH2 (Homo sapiens) (UniProt Q12809); assay: Human Ether-a-go-go-Related Gene (hERG) channel small molecule antagonists: fluorescence cell-based qHTS assay (AID 1671200)
Chain of Voltage-gated inwardly rectifying potassium channel KCNH2 (Homo sapiens) (Q12809 whole entry, looked up): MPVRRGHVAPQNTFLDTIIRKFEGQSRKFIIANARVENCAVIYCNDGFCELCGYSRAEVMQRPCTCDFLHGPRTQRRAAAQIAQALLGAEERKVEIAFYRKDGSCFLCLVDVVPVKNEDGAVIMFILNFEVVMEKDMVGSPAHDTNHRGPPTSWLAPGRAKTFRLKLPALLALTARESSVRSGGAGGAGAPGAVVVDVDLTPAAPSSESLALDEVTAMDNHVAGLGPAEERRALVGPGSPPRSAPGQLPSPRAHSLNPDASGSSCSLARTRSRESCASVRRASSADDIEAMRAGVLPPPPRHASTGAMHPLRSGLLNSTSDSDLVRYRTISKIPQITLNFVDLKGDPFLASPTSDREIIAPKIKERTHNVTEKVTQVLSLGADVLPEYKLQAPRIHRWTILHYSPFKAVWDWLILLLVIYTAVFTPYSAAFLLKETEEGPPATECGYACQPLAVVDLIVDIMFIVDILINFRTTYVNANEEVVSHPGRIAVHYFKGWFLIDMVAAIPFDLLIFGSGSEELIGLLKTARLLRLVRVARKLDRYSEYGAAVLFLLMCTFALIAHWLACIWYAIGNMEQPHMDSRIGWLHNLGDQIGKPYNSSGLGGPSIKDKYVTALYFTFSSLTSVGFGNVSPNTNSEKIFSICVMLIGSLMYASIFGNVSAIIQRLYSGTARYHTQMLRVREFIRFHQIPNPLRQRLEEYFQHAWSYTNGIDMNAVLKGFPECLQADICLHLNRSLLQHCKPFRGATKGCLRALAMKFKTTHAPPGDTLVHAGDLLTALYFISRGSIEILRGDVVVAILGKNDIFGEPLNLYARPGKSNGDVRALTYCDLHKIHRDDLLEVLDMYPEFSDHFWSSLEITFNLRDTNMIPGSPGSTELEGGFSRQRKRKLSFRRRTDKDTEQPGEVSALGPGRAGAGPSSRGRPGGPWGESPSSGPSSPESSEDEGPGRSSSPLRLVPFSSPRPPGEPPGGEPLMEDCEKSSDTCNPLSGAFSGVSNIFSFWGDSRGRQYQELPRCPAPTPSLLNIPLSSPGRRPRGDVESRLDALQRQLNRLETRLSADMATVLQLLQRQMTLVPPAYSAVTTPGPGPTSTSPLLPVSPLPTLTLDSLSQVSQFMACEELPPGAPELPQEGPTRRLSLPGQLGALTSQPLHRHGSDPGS
In short: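 Thallium flux as potassium surrogate: FluxOR II dye loaded 1 h at room temperature into hERG-expressing U2OS cells, then stimulus buffer added after 10 min. Kinetic 480 nm excitation/540 nm emission read, 2 min.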

[19] = biological target: Thyrotropin-releasing hormone receptor (Homo sapiens) (UniProt P34981); assay: qHTS assay to identify small molecule agonists of the thyrotropin-releasing hormone receptor (TRHR) signaling pathway (AID 1346891; calls by dose curve; further: series mostly up to about 58 µM; on the % scale 0 is the no-effect control and ±100 the full control effect)
In short: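 Agonist-mode intracellular calcium readout: kinetic fluorescence over 3 min at 1 s intervals after compound addition to TRHR-HEK293 cells (18 h seeded, 2 h dye-loaded at 37 C). Fifteen concentrations, triplicates.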

COc1cc(/C=C/C(=O)CC(=O)/C=C/c2ccc(O)c(OC)c2)ccc1O
inactive: Potency [1] | Potency [4] | max activation [7] 8.99% | Potency [8] | Potency [9]
active: Potency [2] 30.8 µM | Potency [3] 43.5 µM | Potency [5] 30.8 µM | Potency [6] 24.5 µM | Potency [10] 35.8 µM | Potency [11] 10.1 µM | Potency [12] 31.9 µM

C=CC1=C(C(=O)O)N2C(=O)[C@@H](NC(=O)/C(=N/OCC(=O)O)c3csc(N)n3)[C@H]2SC1 (stereo in doubt)
inactive: max activation [7] -1.86%

CN1CC[C@H](c2c(O)cc(O)c3c(=O)cc(-c4ccccc4Cl)oc23)[C@H](O)C1
inactive: Potency [13] | Potency [14] | Potency [11] | Potency [12]
active: Potency [2] 0.0944 µM | Potency [15] 0.237 µM | Potency [3] 0.0944 µM | Potency [4] 0.266 µM | Potency [5] 0.335 µM | Potency [6] 0.106 µM

CC(C)=NNC(N)=S
active: Potency [12] 71 µM
inactive: Potency [13] | outcome [16] | Potency [1] | Potency [15] | Potency [4] | Potency [5] | Potency [17] | Potency [18]

CCN(CC)c1ccc(N=Nc2ccccc2)cc1
active: Potency [2] 27.3 µM | Potency [3] 48.6 µM | Potency [5] 27.3 µM | Potency [6] 1.37 µM | Potency [11] 20 µM | Potency [12] 11.2 µM
inactive: outcome [16] | Potency [15] | Potency [4] | Potency [18]

CCSCC
inactive: Potency [13] | outcome [16] | Potency [1] | Potency [19] | Potency [15] | Potency [3] | Potency [4] | Potency [5] | Potency [10] | Potency [11] | Potency [18]

O=C(CCN1CCC(c2ccccc2)C1)c1ccc2c(c1)OCCO2 (centres undefined)
inactive: Potency [13] | outcome [16] | Potency [1] | Potency [15] | Potency [4] | Potency [5] | max activation [7] -4.55% | Potency [8] | Potency [9]
active: Potency [3] 26.6 µM | Potency [6] 13.3 µM

O=C(Nc1ccccc1)c1cc(Cl)ccc1O
inactive: outcome [16] | Potency [1] | Potency [15] | Potency [4] | Potency [18]
active: Potency [3] 17.2 µM | Potency [6] 15.4 µM | Potency [11] 35.6 µM | Potency [17] 17.8 µM | Potency [12] 12.6 µM

O=C(O)c1ccccn1
inactive: max activation [7] -2.98%

CCCCCCCCCCCCCCCCCCNC(=O)OC1CCN(C(=O)OC[C@H](COC(=O)N(Cc2cccc[n+]2CC)C(=O)c2ccccc2OC)OC)CC1
inactive: Potency [1] | Potency [19] | Potency [15] | Potency [4] | Potency [6] | Potency [12]
active: Potency [3] 29.8 µM | Potency [11] 43.6 µM

CC(C)[N+]1(C)[C@@H]2CC[C@H]1CC(OC(=O)C(CO)c1ccccc1)C2 (some centres undefined)
inactive: max activation [7] -2.6%

O=S(=O)(c1ccc(OCc2ccccc2)cc1)c1ccccc1O
active: Potency [2] 61.1 µM | Potency [3] 43.3 µM | Potency [6] 61.1 µM | Potency [11] 6.33 µM | Potency [17] 39.9 µM
inactive: Potency [13] | outcome [16] | Potency [15] | Potency [4] | Potency [18]
